Source: PubChem BioAssay
Pol kappa inh-1 = blocks human DNA polymerase kappa activity; Q9UBT6; purified Pol kappa, fluorescent DNA synthesis assay, 10 min; Potency, µM (titrated, usually from 107 µM), for inactives: top-dose activity, negative = inhibition, most hits filed as inhibitors; hit rate 0.53% among 400,000; AID 588579; note: potency is the fitted concentration of half-maximal effect; % is set by controls: 0 for no effect and ±100 for the full control effect
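Kinetic fluorescence screen: compound preincubated 15 min RT with 10 nM enzyme; 50 nM substrate (final) initiates; reads at 0/10 min.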
WRN helicase inh = inhibitors of human WRN helicase | Q14191 | WRN helicase unwinding, fluorescent forked duplex, kinetic | Potency, µM (doses to about 114 µM), for the others: at the highest dose activity change, negative = inhibition, usual class: inhibitors | hit rate 0.46% among 360,000; note: potency is the fitted concentration of half-maximal effect; % is set by controls: 0 for no effect and ±100 for the full control effect; nearly all actives have a fitted effect of over 55% in size
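Enzyme (20 nM final) and test compound sit together 15 min at room temperature before substrate addition. Substrate is a single-forked duplex oligonucleotide (100 nM) labelled with fluorophore and quencher, with 2 mM ATP; helicase unwinding raises red fluorescence, read kinetically.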
POLB inh = DNA polymerase beta (human) inhibition; P06746; Pol beta primer extension/strand displacement, fluorescence kinetic; Potency, µM (doses to about 114 µM), for inactives: at the highest dose activity change, negative = inhibition, most hits filed as inhibitors; hit rate 1.3% among 340,000; note: potency is the fitted concentration of half-maximal effect; % is set by controls: 0 for no effect and ±100 for the full control effect
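Preincubation: enzyme (10 nM) with compound, 15 min, RT. Reaction: substrate added to 50 nM final. Reads: 0 and 10 min. Analysis: normalized, Hill fit.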
PI5P4K alpha inh = PI5P4K alpha (human) kinase inhibition | P48426 | PI5P4Kalpha enzyme, ADP-Glo luminescence, 60 min; stronger effect = lower value | max response, % | hit rate 1.2% among 330,000; active = max response of -50% or lower; inconclusive = between -30% and -50%; inactive = -30% or higher; note: value at the top dose of about 77 µM; % is set by controls: 0 for no effect and ±100 for the full control effect
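Single end-point luminescence (ADP-Glo) quantified ADP from PI5P4Kalpha turnover; ATP 5 microM final, 1 h at RT, 0.1% CHAPS and 0.28 mM EGTA in HEPES pH 7.4.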
POLI inh = DNA polymerase iota (human) inhibition | Q9UNA4 | hit rate 1% among 390,000 | Potency, µM (top dose mostly 115 µM), inactives show at the highest dose activity, negative = inhibition, actives largely listed as inhibitors | Pol iota fluorescent replication assay, 10 min; note: potency is the fitted concentration of half-maximal effect
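Fluorescent replication assay read twice, at 0 min and 10 min after adding 50 nM (final) substrate. Enzyme (10 nM) and compounds were first incubated 15 min at room temperature; enzyme-free buffer wells were negative controls.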
Pol eta inh-1 = DNA polymerase eta (human) inhibition | recombinant Pol eta, fluorescent DNA replication assay | Potency, µM (top dose mostly 114 µM), without a hit: at the top dose activity change, negative = inhibition, hits mostly inhibitors | hit rate 1.2% among 390,000 | AID 588591; note: potency is the fitted concentration of half-maximal effect; % is set by controls: 0 for no effect and ±100 for the full control effect
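Fluorescent replication assay: 50 nM final substrate added after a 15 min room-temperature compound preincubation with 10 nM enzyme. Signal taken at 0 min and again at 10 min.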
PGK validate = TbPGK inhibition, hit validation. shares compounds with Pol kappa inh-1. hit rate 79% among 500. TbPGK coupled GAPDH assay, Kinase-Glo luminescence. Potency, µM (series often up to 57.5 µM), inactives show top-dose activity change, negative = inhibition, actives largely listed as inhibitors. AID 686980; note: potency is the fitted concentration of half-maximal effect; % is set by controls: 0 for no effect and ±100 for the full control effect; nearly all actives have a fitted effect of over 65% in size
Pol iota confirm = Confirm cherry-picked inhibitors of human polymerase iota | shares compounds with Pol kappa inh-1 | Pol iota primer extension, TAMRA/BHQ fluorescence | Potency, µM, hits mostly inhibitors | hit rate 77% among 1,500; note: potency is the fitted concentration of half-maximal effect
GALK inh confirm = confirmation of human galactokinase (GALK) inhibitors; purified GALK, Kinase-Glo ATP depletion luminescence; shares compounds with Pol eta inh-1; hit rate 70% among 150; Potency, µM (highest dose often 115 µM), for the others: at the top dose activity, negative = inhibition, most hits filed as inhibitors
Target sequence (P51570 whole entry, looked up): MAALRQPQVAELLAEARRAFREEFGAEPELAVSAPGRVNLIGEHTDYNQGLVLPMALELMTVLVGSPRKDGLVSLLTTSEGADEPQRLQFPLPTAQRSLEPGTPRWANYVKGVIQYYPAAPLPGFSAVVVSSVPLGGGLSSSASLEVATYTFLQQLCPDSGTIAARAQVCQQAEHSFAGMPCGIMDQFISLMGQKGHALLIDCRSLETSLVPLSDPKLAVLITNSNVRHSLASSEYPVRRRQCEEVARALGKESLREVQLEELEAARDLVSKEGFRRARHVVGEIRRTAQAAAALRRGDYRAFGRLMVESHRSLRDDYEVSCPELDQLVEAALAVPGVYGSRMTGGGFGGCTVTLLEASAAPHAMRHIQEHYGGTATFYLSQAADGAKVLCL
GALK redox cs = generates H2O2 by redox cycling, flagging GALK artifacts; shares compounds with Pol eta inh-1; AID 2035; hit rate 40% among 150; Phenol red-HRP H2O2 redox cycling, absorbance 600 nm; Potency, µM (series often up to 115 µM), for inactives: at the highest dose activity change, negative = H2O2 signal, hits mostly inhibitors
HEK293 tox = reduces HEK-293 cell viability in GALK counter-screen | shares compounds with Pol eta inh-1 | HEK-293 viability, ATP luminescence (CellTiter-Glo), 24/48 h | Potency, µM (highest dose often 46.1 µM), for inactives: at the top dose activity change, negative = cytotoxicity, most hits filed as inhibitors | hit rate 10% among 170; note: potency is the fitted concentration of half-maximal effect; % is set by controls: 0 for no effect and ±100 for the full control effect
Pol kappa inh-2 = confirmation of human DNA polymerase kappa inhibitors | Potency, µM, actives largely listed as inhibitors | purified Pol-kappa, fluorescent strand-displacement substrate | shares compounds with Pol eta inh-1 | AID 720501 | hit rate 76% among 920; note: potency is the fitted concentration of half-maximal effect
Pol eta inh-2 = confirmation of human DNA polymerase eta inhibitors; shares compounds with Pol eta inh-1; Pol eta primer extension, TAMRA/BHQ fluorescence, 10 min; Potency, µM, most hits filed as inhibitors; hit rate 64% among 2,600; AID 720502; note: potency is the fitted concentration of half-maximal effect
* marks the source's active call; other numbers are inactive results; u = inconclusive; x = no result given; [ ] = another dose, or the depositor's remark. An excerpt weighted towards active compounds, which were near 2.8% of everything screened. Unless noted, calls come from the whole dose curve; as a rule, active = well fitted curve in the direction sought with a large enough effect; inconclusive = small, poorly fitted or top-dose-only effect, or another doubt; inactive = no such curve, though single readings can be large; an effect the other way counts as inactive or inconclusive.

SMILES | Pol kappa inh-1 | WRN helicase inh | POLB inh | PI5P4K alpha inh | POLI inh | Pol eta inh-1 | Pol iota confirm | Pol eta inh-2 | others
COc1ccc(CC(=O)NCC(c2cccs2)S(=O)(=O)c2ccc(Cl)cc2)cc1 (stereo unspecified) | -7%[60.1 µM] | x | 7.9µM* | x | -4% | -25% | x | x | PGK validate=6.5µM*
O=C(N/N=C/C=C/c1ccccc1)c1cccnc1 | 1% | 0% | 8% | 2 | 5% | -5% | x | x
COc1ccccc1N1CCN(C(=O)CN2C(=O)COc3ccc(S(=O)(=O)N4CCOCC4)cc32)CC1 | -14% | x | 9% | x | 22% | -4% | x | x
O=C(Nc1nnc(SCc2cccnc2)s1)C1CC(=O)N(c2ccc(F)cc2)C1 (stereo unspecified) | -9% | u | u | u | u | u | x | x
COc1cc(/C=C2\C(=N)N3N=C(S(C)(=O)=O)SC3=NC2=O)cc(OC)c1OCCOc1cccc(C)c1 | -8% | -33% | u | u | 93% | u | x | x
Cc1cc(NS(=O)(=O)c2ccc(NC(=O)c3cc(-c4cccnc4)nc4ccc(Cl)cc34)cc2)no1 | -11% | -7% | 6% | x | 8% | u | x | x
COc1ccc(CCNC(=O)CSc2ccsc2[N+](=O)[O-])cc1OC | -3%[60.1 µM] | -4% | u | -19 | -8% | -8% | x | x
CCn1c(SCC(=O)OC)nc2sc3c(c2c1=O)CCC3 | 89µM* | u | 13µM* | x | 18µM* | u | 60* | 67*
C/C(N)=C(/C#N)C(=O)CSc1nnc(Nc2c(C)cccc2C)s1 | 79µM* | u | u | -100* | u | 18µM* | u | 48*
Cc1ccccc1NS(=O)(=O)c1ccc2[nH]cc(C(=O)NCCc3ccccc3)c(=O)c2c1 | -9%[60.1 µM] | x | 45µM* | x | u | 32µM* | u | 48*
CC1(c2nnnn2Cc2ccccc2)CCC(=O)N1Cc1cccnc1 (stereo unspecified) | x | 1% | x | 2 | x | x | x | x
C=CCN1C(=O)/C(=C/c2ccc(OC(C)=O)c(OCC)c2[N+](=O)[O-])SC1=S | u | -34% | u | u | 28% | 20µM* | 75* | 67* | GALK inh confirm=u;GALK redox cs=42µM*;HEK293 tox=u
N/C(=N\OC(=O)c1cccs1)c1ccccc1 | -6% | -7% | -1% | -24 | -6% | -4% | x | x | PGK validate=16µM*
CCOc1ccc(C(=O)Nc2cc(C)ccn2)cc1 | 3% | u | 30% | u | 93% | -18% | x | x | PGK validate=16µM*
COc1cc(/C=C(\C#N)c2nc3ccccc3s2)cc([N+](=O)[O-])c1O | 89µM* | u | 40µM* | -72* | u | u | 75* | 76*
COc1ccc2nc(C)cc(N/N=C/c3cccc(OC)c3O)c2c1 | 79µM* | u | u | -9 | u | u | 30* | 27* | Pol kappa inh-2=u
Cc1cc(C=O)c(C)n1-c1ccc(Cl)c(C(=O)O)c1 | 22µM* | u | 3.2µM* | -54* | 5.6µM* | 3.2µM* | 11* | 6* | PGK validate=12µM*
O=C(COC(=O)c1c2c(nc3ccccc13)/C(=C\c1ccco1)CC2)NC1CCCC1 | 22µM* | 45µM* | x | -55* | 6.3µM* | 3.5µM* | 19* | 27* | Pol kappa inh-2=12*
COc1ccc(CN(C)CC(=O)Nc2c(C)cccc2C)c(OC)c1 | -9% | 2% | 1% | 10 | 118% | 1% | x | x
COc1cc(/C=N/NC(=O)c2cc(-c3cccn3C)n[nH]2)cc(OC)c1OC | u | 6%[11.6 µM] | u | x | 3.5µM* | 28µM* | u | 27* | Pol kappa inh-2=19*
O=C(CNC(=O)c1ccc(Cl)cc1Cl)OCc1cn2cc(Br)ccc2n1 | -1% | -2% | x | -1 | 5% | -20% | x | x
Cc1cc(C)c2c(c1)C1C=CCC1C(c1ccc(S(=O)(=O)N3CCOCC3)cc1)N2 (stereo unspecified) | 0% | -20% | 14% | x | -3% | -5% | x | x
NC(CSC1(c2ccc(Cl)cc2)c2ccccc2-c2ccccc21)C(=O)O (stereo unspecified) | -9% | -12%[11.6 µM] | x | u | u | u | x | u
O=C1NC(=S)SC1=Cc1ccccn1 | x | -2% | x | u | x | x | x | x
COc1ccc(-c2cnnc(N/N=C/c3ccc(O)c(O)c3)n2)cc1 | 25µM* | u | 3.5µM* | -14 | 8.9µM* | 20µM* | 47* | 30*
O=C(COC(=O)c1ccccc1Nc1ccc(SC(F)F)cc1)NCc1ccco1 | -11% | 3% | 31% | -4 | -3% | -10% | x | x
CCCCN1C(=O)c2[nH]nc(-c3ccccc3O)c2C1c1ccc(OCc2ccccc2)cc1 (stereo unspecified) | 0% | x | -2% | x | 17% | -17% | x | x
